# Compound activity (PubChem)
# A selection: hits, their analogues and other compounds. The true share with any hit is near 2.8%.
# HIF-2a inh = inhibitors of HIF-2a | AID 624352 | hit rate 0.72% among 360,000 | 786-0 RCC cells HIF-2a reporter, luciferase luminescence, overnight | inhibition, % at 18.8 µM;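 active means inhibition of the luminescence signal of 40% or more relative to plate controls, in a single-dose primary screen at 18.75 µM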
# Shn3 3UTR inh = reduces Shn3 3'UTR luciferase signal in osteoblasts; Clone20 osteoblast Shn3 3'UTR firefly luciferase, 24 h; inhibition, % at 12.5 µM; hit rate 0.52% among 360,000; AID 588674;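 active means mean inhibition of at least 75% with every replicate also reaching 75%; inconclusive means mean inhibition at least 75% but some replicate below; inactive means mean inhibition below 75%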;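 further: 0% = median of neutral control wells and 100% = pilot-screen positive control compound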
# TRPM1 prom inh = inhibitors of MITF-driven TRPM1 promoter in melanoma cells; SK-MEL-5 TRPM1 promoter luciferase, 24 h; hit rate 0.83% among 330,000; inhibition, % at 12.5 µM;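 active means mean inhibition across replicates of 60% or more, whatever share of single replicates reaches that level; inconclusive means some that reach 60%, reason not given; inactive means mean inhibition across replicates below 60%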
# Peg3 prom inh = inhibitors of Peg3 promoter | HeLa PEG-Prom luciferase reporter, luminescence, overnight | hit rate 1.7% among 360,000 | inhibition, % at 20 µM;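 active means inhibition of at least 50% at 20 µM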
# CF NFkB block = inhibitors of cystic fibrosis induced NF-kB | AID 588850 | inhibition, % at 5 µM | hit rate 0.86% among 360,000 | KKLEB NF-kB-GFP reporter, PAF-induced, GFP fluorescence overnight;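 active means at least 50% inhibition at 5 µM, scaled per plate between neutral and stimulator controls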;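 further: PAF is a Pseudomonas aeruginosa culture filtrate used as stimulus; plate controls were PAF-stimulated DMSO wells for no effect and unstimulated DMSO wells for full effect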
# KKLEB tox = reduces viability of KKLEB cystic fibrosis airway cells; hit rate 0.36% among 360,000; AID 602141; activity change (cytotoxicity), % at 5 µM; KKLEB CF airway cells viability, ATPlite luminescence, overnight; active compounds read low; cells stimulated with P. aeruginosa culture filtrate;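 active means corrected activity change at or below -50% at 5 µM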
# Mdm2-MdmX confirm = confirmation of inhibitors of human Mdm2/MdmX interaction, set 2. shares compounds with HIF-2a inh. SaOS-2 split-luciferase Mdm2/MdmX complementation, luminescence. inhibition, % at 8 µM. hit rate 99% among 740;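 active means mean inhibition of the luminescence signal across two replicates at or above 26 percent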
# HIF-2a conf = confirmation of HIF-2a inhibitors | shares compounds with HIF-2a inh | 786-0 RCC cells, HIF-2a luciferase reporter luminescence, overnight | inhibition, % at 18.8 µM | hit rate 56% among 1,800;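 active means mean inhibition across four replicates of at least 40 percent at the single tested concentration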
# HIF-1a cs = inhibits HIF-1a reporter, a counter-screen for HIF-2a inhibitors. shares compounds with HIF-2a inh. MiaPaCa-2 HIF-1a luciferase reporter, desferoxamine, overnight. inhibition, % at 18.8 µM. hit rate 72% among 1,800;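 active means mean inhibition of the reporter signal across four replicates at the single tested dose of 50% or more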
# An asterisk follows results filed as active; ? = inconclusive; . = no result given.
SMILES,HIF-2a inh,Shn3 3UTR inh,TRPM1 prom inh,Peg3 prom inh,CF NFkB block,KKLEB tox,HIF-2a conf,HIF-1a cs,others
COc1ccc(NC(=O)CSc2c3c(nc4ccccc24)CCCC3)c(OC)c1,47*,45,14,5,31,-6,9,91*,
C=C(C(=O)c1ccccc1)C(CC(=O)c1ccccc1)c1ccccc1 (stereo not drawn),95*,89*,48,100*,52*,-55*,57*,103*,Mdm2-MdmX confirm=102*
CN(C)S(=O)(=O)c1cccc(NC(=O)CCc2nc3cc(S(=O)(=O)N4CCOCC4)ccc3n2C)c1,0,-4,1,11,17,7,.,.,
CCOc1ccc(-c2cc(CCCC(=O)Nc3cccc(OC)c3)no2)cc1,42*,22,?,-13,6,-6,52*,70*,
O=[N+]([O-])c1ccc(Sc2nnnn2-c2ccccc2)c(Cl)c1,6,-22,21,18,19,-26,.,.,
CCCCCCCCCCn1ccc(=N)cc1,37,75,77*,46,40,-47,.,.,Mdm2-MdmX confirm=98*
COc1ccc(C(=O)CN2Cc3ccccc3C2=N)cc1,-276,-39,-75,-310,-1,-2,.,.,
CC(=O)/C=C1/C(=O)Nc2ccccc21,40*,29,28,22,-2,-2,49*,5,
CC1(C)Cc2c(cnn2-c2ccc(F)cc2)C(NC(=O)CCN2CCCCC2=O)C1 (stereo not drawn),-17,-5,-15,-12,4,12,.,.,
Cc1ccc(NC(=O)C2=C(c3ccccc3)S(=O)(=O)CCS2(=O)=O)cc1,81*,96*,95*,109*,96*,-72*,81*,102*,Mdm2-MdmX confirm=103*
COc1ccc(/C=N/n2c(C)nc3ccccc3c2=O)cc1,-94,-52,-32,-110,-10,16,.,.,
O=[N+]([O-])c1ccc(O)c(-c2cc(C(F)(F)F)nc(-c3ccccc3)n2)c1,27,90*,89*,79*,72*,-65*,.,.,Mdm2-MdmX confirm=102*
CN1/C(=C\C(=O)c2cccnc2)C(C)(C)c2ccccc21,-63,-27,-20,-56,-1,-8,.,.,
C#CC(=O)N(c1ccc(OC)cc1OC)C(C(=O)NC1CCCC1)c1cccs1 (stereo not drawn),96*,83,101*,101*,94*,-93*,99*,106*,Mdm2-MdmX confirm=102*
COC(=O)C1=C(C)N(Cc2ccccc2)C(=NCc2cccc(C(F)(F)F)c2)N[C@H]1c1cccc(C(F)(F)F)c1,1,-4,96*,99*,16,-29,.,.,Mdm2-MdmX confirm=102*
CN(c1ccc(OCC(=O)OCC(=O)NCc2ccco2)cc1)S(=O)(=O)c1ccc2ccccc2c1,14,17,5,2,1,11,.,.,
CC(C)C(=O)NC(c1cccc([N+](=O)[O-])c1)c1ccc2cccnc2c1O (stereo not drawn),20,89*,62*,63*,8,-9,.,.,Mdm2-MdmX confirm=88*
CCN(c1ccccc1)S(=O)(=O)c1ccc(C(=O)Nc2ccncc2)cc1,17,29,12,29,2,-9,.,.,
CCCn1c(SCC(=O)N(C)CC(=O)Nc2ccc(C)cc2)n[nH]c1=O,5,-12,-3,-12,6,12,.,.,
CCOC(=O)Cc1csc(N/N=C/c2ccc(C(F)(F)F)cc2)n1,58*,30,13,-53,13,-2,58*,17,
O=c1c(Br)c(Br)cnn1-c1ccccc1,96*,98*,92*,108*,90*,-85*,99*,107*,
O=C(CNC(=O)c1ccccc1F)NCCN1C(=O)S/C(=C\c2ccc3c(c2)OCO3)C1=O,14,-21,-13,-48,-12,-2,.,.,
O=C1OC(c2ccccc2)(c2ccc3cc(O)ccc3c2)c2ccccc21 (stereo not drawn),40*,20,6,79*,-1,-19,19,98*,
O=C(/C=C\Nc1ccc(Br)cc1)c1cccnc1,-115,-38,-37,-117,-17,-32,.,.,
O=c1[nH]c(=S)[nH]c2sc3c(c12)CCCCCC3,5,6,0,-10,0,-1,.,.,
SMILES,HIF-2a inh,Shn3 3UTR inh,TRPM1 prom inh,Peg3 prom inh,CF NFkB block,KKLEB tox,HIF-2a conf,HIF-1a cs,others
CC(OC(=O)CCCN=C1NS(=O)(=O)c2ccccc21)C(=O)NC1CCCCC1C (stereo not drawn),1,-11,-11,2,7,-5,.,.,
Cc1ccc(-n2c(O)c(C=Nc3ccccc3-c3n[nH]c(=S)[nH]c3=O)c3ccccc3c2=O)c(C)c1,43*,9,-1,17,2,-14,15,85*,
CCOc1ncccc1C(=O)OC(C)C(=O)Nc1ccc(Cl)cn1 (stereo not drawn),10,6,2,4,36,-15,.,.,
C(#CC12CC3CC(CC(C3)C1)C2)CN1CCOCC1,41*,6,-5,2,4,-4,4,-6,
Cc1ccc(OCc2cnc(Cl)s2)c(C)c1,-133,-18,-81,-118,-5,2,.,.,
COc1ccc(C=NN=C2c3ccccc3-c3ccccc32)cc1O,-56,3,-22,-32,-5,-6,.,.,
CSc1nc(C2CC2)cc(-c2cccs2)c1C#N,51*,4,22,57*,94*,-63*,35,32,
CCN(CC)S(=O)(=O)c1ccc(N/N=C/c2ccc(O)cc2O)nc1,2,?,50,42,-1,4,.,.,Mdm2-MdmX confirm=87*
CCCC(=O)NC(c1ccccc1OC)c1ccc2cccnc2c1O (stereo not drawn),25,88*,81*,58*,6,0,.,.,Mdm2-MdmX confirm=87*
O=C(NCc1cc(Cl)cc(Cl)c1)c1csc([C@@H]2C[C@H](O)[C@@H](CO)O2)n1,-1,2,.,10,6,0,.,.,
COc1ccc(-n2nnnc2S(=O)(=O)CC(=O)N2CCCCC2)cc1,90*,92*,74*,103*,83*,-54*,18,-5,
CC(C)(C)C(=O)CSc1nc(N)cc(=O)[nH]1,4,10,6,-8,-12,8,.,.,
Nc1cc(OC(=O)c2ccc(F)cc2)nn1S(=O)(=O)c1ccccc1,53*,4,0,16,5,0,-8,5,
O=C(O)CCCCCCCCCCC1CCC(O)C1O (stereo not drawn),54*,24,26,12,12,-6,75*,52*,
Cc1ccc(CN(CC(=O)NC2CCCC2)C(=O)c2csnn2)cc1,5,3,-5,2,-7,3,.,.,
